From PubChem BioAssay
In the library only some 1.8% were active in any assay of this set; here they are far more common.
UBC13 polyUb = blocks human UBC13 polyubiquitin chain formation | P61088 | TR-FRET | inhibition, % at 20 µM | 330,000 tested, 0.47% active | AID 485273; in the data active = inhibition above about 45%, passing the limit was not always enough
Neddyl block = inhibitors of human cullin neddylation; P61081+Q13564; TR-FRET cullin neddylation, biochemical; calls only at 25 µM; 360,000 tested, 0.58% active; AID 651699; in the data active = inhibition above about 36%
Target sequence (P61081 whole entry, looked up): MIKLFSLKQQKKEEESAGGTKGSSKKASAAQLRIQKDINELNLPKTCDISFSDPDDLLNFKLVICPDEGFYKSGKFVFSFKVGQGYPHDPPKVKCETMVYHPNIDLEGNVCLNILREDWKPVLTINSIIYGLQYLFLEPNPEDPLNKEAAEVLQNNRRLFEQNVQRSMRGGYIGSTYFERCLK
Target sequence (Q13564 whole entry, looked up): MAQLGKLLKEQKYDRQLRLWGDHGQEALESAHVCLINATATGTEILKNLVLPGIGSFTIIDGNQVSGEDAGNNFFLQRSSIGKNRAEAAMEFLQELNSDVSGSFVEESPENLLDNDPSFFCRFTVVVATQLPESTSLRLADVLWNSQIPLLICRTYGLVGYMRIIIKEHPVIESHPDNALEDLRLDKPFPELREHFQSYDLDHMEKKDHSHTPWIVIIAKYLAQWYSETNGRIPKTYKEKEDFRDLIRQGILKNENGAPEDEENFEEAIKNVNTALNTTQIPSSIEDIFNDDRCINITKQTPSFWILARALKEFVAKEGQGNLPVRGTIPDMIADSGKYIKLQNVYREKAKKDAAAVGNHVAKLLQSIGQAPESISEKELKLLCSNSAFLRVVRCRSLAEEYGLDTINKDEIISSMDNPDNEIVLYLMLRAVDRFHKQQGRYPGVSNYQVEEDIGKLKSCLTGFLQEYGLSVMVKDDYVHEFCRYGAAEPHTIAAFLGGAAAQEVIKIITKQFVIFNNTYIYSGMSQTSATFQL
MBD2 DNA inh = MBD2-methylated oligo binding inhibition; 370,000 tested, 0.31% active; inhibition, % at 4.4 µM; AID 686964; TR-FRET, MBD2 binding to methylated oligonucleotide; in the data active = inhibition above about 13%
UHRF1 binding = human UHRF1 methylated DNA binding inhibitors; 370,000 tested, 0.75% active; inhibition, % at 4.4 µM; Q96T88; AID 687016; UHRF1 binding to methylated oligo, TR-FRET; in the data active = inhibition above about 21%;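 note: UHRF1 SRA domain binding a hemimethylated CpG hairpin DNA probe; 0% = median of test compound wells and 100% = reference inhibitor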
The depositor's hits bear a star; i = inactive; / = not tested or not shown; + = active, no number.

SMILES | UBC13 polyUb | Neddyl block | MBD2 DNA inh | UHRF1 binding
C#CCOCCOCCOCCNc1nc(N2CCN(C(=O)CCCCCCCCCCNC(=O)Cn3cc(C[C@@H](C)O)nn3)CC2)nc(N2CCN(C(=O)CCCCCCCCCCNC(=O)[C@@H](CCSC)n3cc(CCO)nn3)CC2)n1 | 26.0 | i | / | /
S=C(NCCc1ccccc1)N1CCCC1 | -6.5 | i | 1.5 | 27.1*
O=C(NC1CCCC1)C(c1ccncc1)N(C(=O)c1ccco1)c1ccccc1 (centres undefined) | 4.0 | i | 2.4 | -5.2
CC1=[N+](C)c2ccc3ccccc3c2C1(C)C | -42.6 | + | 1.0 | 16.2
CC[C@@]1(C(=O)OC)N[C@H](CN(C)C(=O)Nc2ccc(C(F)(F)F)cc2)[C@@H]2C(=O)N(C)C(=O)[C@@H]21 | 4.7 | i | 5.6 | 21.7*
CCn1c(C)nc2cc(C(=O)NNC(=O)Nc3ccc(Cl)c(Cl)c3)ccc21 | 4.1 | / | -0.6 | 1.2
c1cncc(-c2nnc(-c3cccs3)o2)c1 | 6.7 | + | 2.4 | -0.4
CC1(C)Oc2cc(N)c([N+](=O)[O-])cc2O1 | -55.7 | i | -8.9 | 22.8*
O=C(c1cccc(Br)c1)N1CCN(c2ccc(N3CCOCC3)nn2)CC1 | 8.4 | + | -1.6 | -1.5
Cc1ccnc2nc(C(=O)OCC(=O)c3ccc(NC(=O)CC(C)C)cc3)nn12 | -10.6 | i | 1.6 | 2.4
CCCC(=O)Nc1ccc(N2CCCCC2)cc1 | 1.8 | i | 2.2 | 9.2
CCn1cc(CCCC(=O)NCc2ccccc2OC)c2ccccc21 | -0.1 | i | -4.5 | 1.2
O=C1NC[C@H](CCCCN2C[C@H](Cc3ccc(O)cc3)N(CCc3ccc(O)cc3)C(=O)C2=O)N(Cc2ccccc2)C1=O | / | i | 12.1 | 22.1*
O=C(O)C(Oc1ccc2cc(-c3ccc(Cl)cc3)c(=O)oc2c1)c1ccccc1 (centres undefined) | -4.0 | / | -4.6 | -5.0
Cc1c(Cl)cccc1N/C(SCC(=O)N1CCCCCC1)=C(/C#N)c1nc2ccccc2s1 | -24.5 | i | 3.2 | 1.6
Cc1ccc(Cn2c(/C=C/c3ccco3)nc3ccccc32)cc1 | -0.1 | + | 1.2 | 1.2
CCOc1ccc(S(=O)(=O)N2CCCC(C(=O)NCC3CCCO3)C2)cc1Cl (centres undefined) | -2.3 | i | -5.0 | 83.1*
Cc1cc([N+](=O)[O-])ccc1NC(=O)c1sc2ncn(CC(=O)N3CCOCC3)c(=O)c2c1C | -9.5 | i | -1.2 | 0.5
COc1ccc(-c2ccc(C(=O)NCC3CC3)c3occc23)c(C)c1 | / | / | 6.5 | 4.7
Cc1ccc(C)c(NC(=O)CN(C)S(=O)(=O)c2cccc3cccnc23)c1 | 3.6 | i | 13.1 | 26.6*
CCCCc1c(O)c2ccccc2[nH]c1=O | 9.9 | i | -0.1 | -1.6
C#CCOCCOCCOCCNc1nc(N2CCN(C(=O)CCCCCCCCCCNC(=O)Cn3cc(C[C@@H](C)O)nn3)CC2)nc(N2CCN(C(=O)CCCCCCCCCCNC(=O)[C@@H]([C@H](C)O)n3cc(C)nn3)CC2)n1 | 31.9 | i | / | /
O=C1/C(=C\c2ccco2)SC(=S)N1c1ccc(O)cc1 | 0.9 | i | 8.2 | 5.3
COc1ccc(-c2c(C)n([O-])c(C)c(C)[n+]2=O)cc1OC | -7.5 | i | 8.4 | 23.1*
C#CCOCCOCCOCCNc1nc(N2CCN(C(=O)Cn3cc(CCCCN)nn3)CC2)nc(N2CCN(C(=O)Cn3cc(CC(C)O)nn3)CC2)n1 (centres undefined) | 8.5 | i | 7.1 | 14.7
SMILES | UBC13 polyUb | Neddyl block | MBD2 DNA inh | UHRF1 binding
CCOc1ccc(/C=c2\sc3nc(-c4ccco4)nn3c2=O)cc1OCC | -15.3 | i | 9.2 | 39.0*
COCCC(=O)N1CCCC(C(=O)c2ccc3c4c(cccc24)CC3)C1 (centres undefined) | 13.4 | i | 1.3 | -2.5
CS(=O)(=O)N(CC(=O)N1CCOCC1)c1ccc2c(c1)OCO2 | -0.3 | i | 3.1 | 3.8
CN(C)CCNC(=O)c1cc2c(=O)n(C)c3ccccc3c2n1C | 24.7 | i | 4.9 | 8.8
O=C(CNC(=O)c1ccco1)OCc1ccc(C(=O)c2ccccc2)cc1 | -4.0 | i | 2.4 | -0.6
COc1ccc2nc(CC(C)(C)CC(=O)O)c[n+]([O-])c2c1 | 28.4 | + | 0.5 | -1.2
C#CCOCCOCCOCCNc1nc(N2CCN(C(=O)Cn3cc(CCCCN)nn3)CC2)nc(N2CCN(C(=O)[C@H](C(C)C)n3cc(CCO)nn3)CC2)n1 | 5.9 | i | 6.3 | 8.3
c1ccc(CCNc2nc(-c3cccnc3)cs2)cc1 | 1.5 | i | -4.5 | 49.2*
Cc1ccc(OCC(=O)Nc2ccc(CN3CCOCC3)cc2)cc1 | 5.7 | i | -4.5 | 1.5
C=CCn1c(SCC(=O)Nc2ccc(Cl)cn2)nnc1C1CC1 | 4.0 | i | 1.4 | 0.8
